This is an account of results in PubChem BioAssay (NCI).

Each structure is given as a SMILES string. The panel holds about 83,000 compounds, 20% with a hit somewhere; the sample as a whole holds those more often.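 Compound tested at a single concentration for 48 hours in 96-well plates; a percent growth value below 10 was scored as active.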 A number with no mark means an inactive call. Calls of active or inactive are those of the source.

This experiment deals with MDA-MB-468 breast. Briefly: NCI-60 one-dose screen, 48 h (100 = growth as untreated, 0 = no growth, -100 = all killed). The conditions noted are these: 10 µM unless noted.
For `Cn1cc(-c2csc(-c3cn(C)c4ncccc34)n2)c2cccnc21`, the growth was -10.8% (active).

Take `CCNC(=O)Oc1ccc(/C(=C(/C)c2ccc(Cl)cc2)c2ccc(OCCN3CCCCCC3)cc2)cc1`: the growth was 4.44% (active).

Take `Cc1ccc(C2CC(c3nc(-c4ccc(Cl)cc4)oc3C)=NN2C(=O)c2ccncc2)cc1` (stereo not drawn): the growth was 97.8%.

Regarding `O=C(N/N=C/c1c[nH]c2ccccc12)c1cc(-c2ccccc2)on1`, the growth is 94.9%.

Turning to `COc1cc(C)c(Cl)cc1C1=NN(c2ccc(S(N)(=O)=O)cc2)C(/C=C/c2ccccc2)C1` (stereo not drawn), the growth was 41.2%.

Turning to `COC(=O)C(OC(C)=O)C(OC(C)=O)c1ccc(OC)c(OC)c1` (stereo not drawn), the growth is 108%.

Turning to `COc1ccc(/C=C2\Oc3cc(OCCCCCN4CCCCC4)ccc3C2=O)cc1OC`, the growth was 57.6%.

With `Cc1cc(N2CCCC2)nc(NCc2cc(Nc3ccnc4cc(Cl)ccc34)ccc2F)n1`, the growth was -58.7% (active).

On to `CCCCNC(=O)C(=O)NCCCC`, for which the growth was 102%.

As to `CS(=O)(=O)Nc1cc(-c2ccc3ncnc(Nc4cccc(Cl)c4F)c3c2)cnc1Cl`, the growth was -18.4% (active).

With `C=C(C)[C@@H]1CC[C@]2(C(=O)OC)CC[C@]3(C)[C@H](CC[C@@H]4[C@@]5(C)C/C(=C/c6cccc(I)c6)C(=O)C(C)(C)[C@@H]5CC[C@]43C)[C@@H]12`, the growth was 86.7%.

As to `Cc1cc(Cl)nc(NCc2cc(Nc3ccnc4cc(Cl)ccc34)ccc2F)n1`, the growth is 11.4%.

Take `CCNC(=O)Oc1ccc(/C(=C(\C)c2ccc(Cl)cc2)c2ccc(OCCN3CCCCC3)cc2)cc1`: the growth was 56.5%.
